In PubChem BioAssay (NCI):
The panel holds about 83,000 compounds, 20% with a hit somewhere; the sample as a whole holds those more often.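 Single-concentration screen, 48 h exposure, 96-well plates. Endpoint: percent growth. Below 10 = active.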 Active and inactive are the calls of the source.

How the values were obtained:
Assay in all cases: NCI-60 one-dose screen, 48 h (100 = growth as untreated, 0 = no growth, -100 = all killed)
Conditions in all cases: 10 µM unless noted
SR leukemia = tested on: SR leukemia
RPMI-8226 leukemia = tested on: RPMI-8226 leukemia
OVCAR-8 ovarian = tested on: OVCAR-8 ovarian
OVCAR-5 ovarian = tested on: OVCAR-5 ovarian
OVCAR-4 ovarian = tested on: OVCAR-4 ovarian
SK-OV-3 ovarian = tested on: SK-OV-3 ovarian
IGROV1 ovarian = tested on: IGROV1 ovarian
OVCAR-3 ovarian = tested on: OVCAR-3 ovarian
HS 578T breast = tested on: HS 578T breast
NCI/ADR-RES ovarian = tested on: NCI/ADR-RES ovarian
T-47D breast = tested on: T-47D breast
MDA-MB-435 melanoma = tested on: MDA-MB-435 melanoma
SW-620 colon = tested on: SW-620 colon
MCF7 breast = tested on: MCF7 breast
HCT-116 colon = tested on: HCT-116 colon
HCC-2998 colon = tested on: HCC-2998 colon
KM12 colon = tested on: KM12 colon

Measured: growth

COc1ccc2oc(=O)cc(CN3C(=O)S/C(=C\c4ccc(Cl)cc4)C3=O)c2c1
inactive: SR leukemia 71.8% | RPMI-8226 leukemia 73.1% | OVCAR-8 ovarian 100% | OVCAR-5 ovarian 97.3% | OVCAR-4 ovarian 91.7% | SK-OV-3 ovarian 113% | IGROV1 ovarian 102% | OVCAR-3 ovarian 89.1% | HS 578T breast 108% | NCI/ADR-RES ovarian 94.6% | T-47D breast 86.6% | MDA-MB-435 melanoma 105% | SW-620 colon 108% | MCF7 breast 86.9% | HCT-116 colon 84.8% | HCC-2998 colon 104% | KM12 colon 96.1%

COc1ccc(-c2nc(SCC(C)C)nc(Nc3ccc(C)cc3)c2C#N)cc1
inactive: SR leukemia 44.3% | RPMI-8226 leukemia 73.2% | OVCAR-8 ovarian 72.3% | OVCAR-5 ovarian 86.4% | SK-OV-3 ovarian 73.7% | IGROV1 ovarian 59.5% | OVCAR-3 ovarian 33.8% | HS 578T breast 42.6% | NCI/ADR-RES ovarian 72.7% | T-47D breast 32.4% | MDA-MB-435 melanoma 86.7% | SW-620 colon 54.4% | MCF7 breast 70.3% | HCT-116 colon 33.5% | HCC-2998 colon 92.5% | KM12 colon 80.8%
active: OVCAR-4 ovarian -50.4%

CC(=O)Nc1nc(C)c(C(=O)NNC(=O)Nc2ccccc2)s1
inactive: SR leukemia 95.9% | RPMI-8226 leukemia 91.7% | OVCAR-8 ovarian 113% | OVCAR-5 ovarian 108% | OVCAR-4 ovarian 109% | SK-OV-3 ovarian 105% | IGROV1 ovarian 141% | OVCAR-3 ovarian 100% | HS 578T breast 102% | NCI/ADR-RES ovarian 98.6% | T-47D breast 91.1% | MDA-MB-435 melanoma 128% | SW-620 colon 100% | MCF7 breast 100% | HCT-116 colon 102% | HCC-2998 colon 104% | KM12 colon 98.6%

O=C(/C=C1\C(=O)N(Cc2ccc([N+](=O)[O-])cc2)c2ccccc21)c1ccc(OCCN2CCCCC2)cc1
active: SR leukemia -27.9% | RPMI-8226 leukemia -36% | OVCAR-8 ovarian 0.287% | OVCAR-5 ovarian -40.6% | OVCAR-4 ovarian -58.8% | IGROV1 ovarian -49.3% | OVCAR-3 ovarian -93.8% | HS 578T breast 6.94% | NCI/ADR-RES ovarian 6.18% | T-47D breast -62.8% | SW-620 colon -78.7% | MCF7 breast -47.5% | KM12 colon 3.66%
inactive: SK-OV-3 ovarian 85% | MDA-MB-435 melanoma 22.5% | HCC-2998 colon 42.1%

O=C(N/N=C\c1ccc(-c2ccc(Br)cc2)o1)c1cc2oc(-c3cccc(C(F)(F)F)c3)cc2[nH]1
active: SR leukemia -3.49%
inactive: RPMI-8226 leukemia 98.4% | OVCAR-8 ovarian 103% | OVCAR-5 ovarian 88.4% | OVCAR-4 ovarian 106% | SK-OV-3 ovarian 115% | IGROV1 ovarian 130% | OVCAR-3 ovarian 101% | HS 578T breast 81.1% | NCI/ADR-RES ovarian 96% | T-47D breast 101% | MDA-MB-435 melanoma 98.9% | SW-620 colon 118% | MCF7 breast 89.9% | HCC-2998 colon 85.5% | KM12 colon 74%

N=C(N)c1ccc(-c2ccc(-c3ccc(Cl)cc3)s2)s1
active: SR leukemia -30.1% | RPMI-8226 leukemia -38.2% | OVCAR-8 ovarian -37% | OVCAR-5 ovarian -79.4% | OVCAR-4 ovarian -50.8% | SK-OV-3 ovarian -50.9% | IGROV1 ovarian -49.5% | OVCAR-3 ovarian -78.8% | HS 578T breast -21.7% | NCI/ADR-RES ovarian -47% | T-47D breast -31.7% | MDA-MB-435 melanoma -91.4% | SW-620 colon -69.5% | MCF7 breast -66% | HCT-116 colon -98.4% | HCC-2998 colon -74.2% | KM12 colon -85.3%

NCCCOc1cc(Cl)ccc1NC(=O)c1cc2ccccc2cc1OCCCN
active: SR leukemia -38.9% | RPMI-8226 leukemia -43.9% | OVCAR-8 ovarian -73.3% | OVCAR-5 ovarian -72.3% | OVCAR-4 ovarian -70.6% | SK-OV-3 ovarian -42.4% | IGROV1 ovarian -43.5% | OVCAR-3 ovarian -86.9% | HS 578T breast -56.4% | T-47D breast -70.5% | MDA-MB-435 melanoma -68.5% | SW-620 colon -92% | MCF7 breast -93.9% | HCT-116 colon -97.3% | KM12 colon -94.9%
inactive: NCI/ADR-RES ovarian 57.2%

O=C1CCNC1
inactive: SR leukemia 106% | RPMI-8226 leukemia 102% | OVCAR-8 ovarian 100% | OVCAR-5 ovarian 105% | OVCAR-4 ovarian 97.8% | SK-OV-3 ovarian 107% | IGROV1 ovarian 118% | OVCAR-3 ovarian 109% | HS 578T breast 114% | NCI/ADR-RES ovarian 110% | T-47D breast 107% | MDA-MB-435 melanoma 104% | SW-620 colon 103% | MCF7 breast 103% | HCT-116 colon 105% | HCC-2998 colon 118% | KM12 colon 111%

O=C(Nc1ccc(-n2cc(-c3ccncc3)c(-c3ccc(Cl)c(O)c3)n2)cc1)c1ccc(Cl)c(C(F)(F)F)c1
inactive: OVCAR-5 ovarian 52.6% | OVCAR-4 ovarian 40.6% | SK-OV-3 ovarian 14.4% | IGROV1 ovarian 27.5% | NCI/ADR-RES ovarian 29.4% | T-47D breast 47.2%
active: SR leukemia -13.4% | RPMI-8226 leukemia -42.7% | OVCAR-8 ovarian -1.91% | OVCAR-3 ovarian -24.9% | HS 578T breast -53.7% | MDA-MB-435 melanoma 3.99% | SW-620 colon -79.4% | MCF7 breast 6.22% | HCT-116 colon -100% | HCC-2998 colon 5.55% | KM12 colon 3.31%

COc1cc(-c2nn(-c3ccc(NC(=O)c4ccc(Cl)c(C(F)(F)F)c4)cc3)cc2-c2ccncc2)ccc1Cl
active: SR leukemia 2.82% | RPMI-8226 leukemia -23% | HS 578T breast -49.7% | SW-620 colon 6.21% | HCT-116 colon 9.19%
inactive: OVCAR-8 ovarian 49.2% | OVCAR-5 ovarian 55.7% | OVCAR-4 ovarian 46.4% | SK-OV-3 ovarian 60.5% | IGROV1 ovarian 46.7% | OVCAR-3 ovarian 28.7% | NCI/ADR-RES ovarian 30.7% | T-47D breast 26.7% | MDA-MB-435 melanoma 24.3% | MCF7 breast 21% | HCC-2998 colon 31.8%

COc1ccc(C2CC(=O)c3c(O)cc(OC4OC(COC5OC(C)C(O)C(O)C5O)C(O)C(O)C4O)cc3O2)cc1O (stereo not given)
inactive: SR leukemia 130% | RPMI-8226 leukemia 123% | OVCAR-8 ovarian 94.8% | OVCAR-5 ovarian 96.7% | OVCAR-4 ovarian 103% | SK-OV-3 ovarian 118% | IGROV1 ovarian 37.7% | OVCAR-3 ovarian 131% | HS 578T breast 106% | NCI/ADR-RES ovarian 109% | T-47D breast 121% | MDA-MB-435 melanoma 102% | SW-620 colon 113% | MCF7 breast 95.1% | HCT-116 colon 43.6% | HCC-2998 colon 129% | KM12 colon 124%

O=C(Nc1ccc(-n2cc(-c3ccncc3)c(-c3ccc(Cl)c(O)c3)n2)cc1)Nc1cc(C(F)(F)F)cc(C(F)(F)F)c1
inactive: OVCAR-8 ovarian 18.2% | OVCAR-5 ovarian 38.2% | OVCAR-4 ovarian 26.5% | SK-OV-3 ovarian 15% | IGROV1 ovarian 23.4% | OVCAR-3 ovarian 17.3% | NCI/ADR-RES ovarian 11.3% | T-47D breast 23.8% | SW-620 colon 26.1% | MCF7 breast 11% | HCT-116 colon 10.5% | HCC-2998 colon 36.1%
active: SR leukemia -0.887% | RPMI-8226 leukemia -25.7% | HS 578T breast -31.2% | MDA-MB-435 melanoma 6.62%

O=C1Nc2c(c(=O)n(-c3ccccc3)c3ccccc23)C(c2ccc(Cl)cc2)N1 (stereo not given)
inactive: SR leukemia 77.8% | RPMI-8226 leukemia 90.5% | OVCAR-8 ovarian 82.4% | OVCAR-5 ovarian 101% | OVCAR-4 ovarian 105% | SK-OV-3 ovarian 89.8% | IGROV1 ovarian 84% | OVCAR-3 ovarian 106% | HS 578T breast 70.2% | NCI/ADR-RES ovarian 99.7% | T-47D breast 91.5% | MDA-MB-435 melanoma 99.9% | SW-620 colon 98% | MCF7 breast 91.1% | HCT-116 colon 56.2% | HCC-2998 colon 61% | KM12 colon 61.1%

O=Nc1ccc(O)c2ccccc12
active: RPMI-8226 leukemia -12.1% | OVCAR-8 ovarian 7.56% | OVCAR-5 ovarian 1.31% | OVCAR-4 ovarian -96.5% | IGROV1 ovarian 2.08% | OVCAR-3 ovarian -6.85% | NCI/ADR-RES ovarian -0.605% | T-47D breast -9.85% | MDA-MB-435 melanoma -63.8% | MCF7 breast -37.8% | HCT-116 colon 0.195%
inactive: SR leukemia 11.5% | SK-OV-3 ovarian 99.9% | HS 578T breast 53.2% | SW-620 colon 12.1% | HCC-2998 colon 68.4% | KM12 colon 14%

COc1cc(-c2nn(-c3ccc(NC(=O)Nc4cc(C(F)(F)F)cc(C(F)(F)F)c4)cc3)cc2-c2ccncc2)ccc1Cl
active: SR leukemia -0.776% | RPMI-8226 leukemia -2.24% | OVCAR-8 ovarian 9.59% | OVCAR-4 ovarian -12.2% | SK-OV-3 ovarian -3.31% | IGROV1 ovarian 8.43% | OVCAR-3 ovarian -20.9% | HS 578T breast -34% | NCI/ADR-RES ovarian 3.86% | T-47D breast 8.74% | MDA-MB-435 melanoma 0.886% | MCF7 breast -4.41% | HCT-116 colon -11% | HCC-2998 colon -7.63% | KM12 colon 0.412%
inactive: OVCAR-5 ovarian 18.8% | SW-620 colon 13.9%

Cc1nc(NC(=O)NC2CCCCC2)sc1C(=O)NN
inactive: SR leukemia 131% | RPMI-8226 leukemia 112% | OVCAR-8 ovarian 102% | OVCAR-5 ovarian 102% | OVCAR-4 ovarian 109% | SK-OV-3 ovarian 116% | IGROV1 ovarian 72.2% | OVCAR-3 ovarian 99.5% | HS 578T breast 105% | NCI/ADR-RES ovarian 118% | T-47D breast 112% | MDA-MB-435 melanoma 115% | SW-620 colon 106% | MCF7 breast 105% | HCT-116 colon 83.8% | HCC-2998 colon 162%

COc1ccc2cn3c4ccc(O)cc4[nH]c(=O)c3c2c1
active: OVCAR-4 ovarian -2.67% | SK-OV-3 ovarian -1.15% | OVCAR-3 ovarian -7.15% | HS 578T breast -22.4% | NCI/ADR-RES ovarian -39% | MDA-MB-435 melanoma -37.7% | MCF7 breast -5.85%
inactive: SR leukemia 16.1% | RPMI-8226 leukemia 13.2% | OVCAR-8 ovarian 12.7% | OVCAR-5 ovarian 21% | IGROV1 ovarian 17.6% | T-47D breast 33.9% | SW-620 colon 11.3% | HCT-116 colon 10.6% | HCC-2998 colon 19.3% | KM12 colon 11.9%

CC(CCN1CCN(CCC(C)CC(C)(C)C)C1CC(C)CC(C)(C)C)CC(C)(C)C (stereo not given)
active: SR leukemia 5.62%
inactive: RPMI-8226 leukemia 76.4% | OVCAR-8 ovarian 89.8% | OVCAR-5 ovarian 90.4% | OVCAR-4 ovarian 98.2% | SK-OV-3 ovarian 96.4% | IGROV1 ovarian 81.7% | OVCAR-3 ovarian 73.3% | HS 578T breast 112% | NCI/ADR-RES ovarian 98.3% | T-47D breast 91.8% | MDA-MB-435 melanoma 104% | SW-620 colon 89.4% | MCF7 breast 95.7% | HCT-116 colon 60.9% | HCC-2998 colon 78.2% | KM12 colon 91%
